The full data set covers some 7,900 targets. This sample favours those with a hit. About 0.6% of all pairs of compound and target were hits.
compound: COc1cccc2cc(-c3nc([C@H]4CC[C@H](C(=O)O)CC4)n4ncnc(N)c34)[nH]c12; assay: log2 fold change, soluble protein after heating vs DMSO (PISA); higher = thermal stabilisation; K562 cells, 10 uM, 30 min; active = over 0.2 and 3.5 SD of the protein, either way, in both replicates (recomputed)
Procedure, shortened: (§1)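 K562 cells at 2×10^6 cells/mL were treated for 30 min with 10 μM compound, and aliquots were heated for 3 min over 48°C-58°C before pooling. Extraction used PBS with 0.5% NP-40 at 4°C, and soluble protein was the supernatant after 21,000xg for 90 min, measured by TMTpro 16plex LC-MS/MS with channel sums equalised. Thermal stability values, relative to control samples and from duplicates, are log2 fold changes.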

Sequence of UniProt P86791 (P86791 whole entry, looked up): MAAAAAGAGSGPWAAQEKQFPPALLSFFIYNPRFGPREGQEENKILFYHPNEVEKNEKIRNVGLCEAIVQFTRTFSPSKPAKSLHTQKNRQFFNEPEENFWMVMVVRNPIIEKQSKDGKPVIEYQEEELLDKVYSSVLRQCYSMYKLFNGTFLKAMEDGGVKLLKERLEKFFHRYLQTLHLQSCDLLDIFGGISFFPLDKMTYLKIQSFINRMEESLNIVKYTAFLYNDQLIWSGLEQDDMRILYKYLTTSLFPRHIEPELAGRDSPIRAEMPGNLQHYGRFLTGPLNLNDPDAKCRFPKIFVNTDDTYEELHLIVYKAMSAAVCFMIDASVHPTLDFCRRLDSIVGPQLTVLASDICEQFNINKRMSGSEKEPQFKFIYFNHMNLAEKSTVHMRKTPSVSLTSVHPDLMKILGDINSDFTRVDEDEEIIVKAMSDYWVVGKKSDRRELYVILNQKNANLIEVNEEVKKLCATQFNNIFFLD
Sequence of UniProt Q9NXV6 (Q9NXV6 whole entry, looked up): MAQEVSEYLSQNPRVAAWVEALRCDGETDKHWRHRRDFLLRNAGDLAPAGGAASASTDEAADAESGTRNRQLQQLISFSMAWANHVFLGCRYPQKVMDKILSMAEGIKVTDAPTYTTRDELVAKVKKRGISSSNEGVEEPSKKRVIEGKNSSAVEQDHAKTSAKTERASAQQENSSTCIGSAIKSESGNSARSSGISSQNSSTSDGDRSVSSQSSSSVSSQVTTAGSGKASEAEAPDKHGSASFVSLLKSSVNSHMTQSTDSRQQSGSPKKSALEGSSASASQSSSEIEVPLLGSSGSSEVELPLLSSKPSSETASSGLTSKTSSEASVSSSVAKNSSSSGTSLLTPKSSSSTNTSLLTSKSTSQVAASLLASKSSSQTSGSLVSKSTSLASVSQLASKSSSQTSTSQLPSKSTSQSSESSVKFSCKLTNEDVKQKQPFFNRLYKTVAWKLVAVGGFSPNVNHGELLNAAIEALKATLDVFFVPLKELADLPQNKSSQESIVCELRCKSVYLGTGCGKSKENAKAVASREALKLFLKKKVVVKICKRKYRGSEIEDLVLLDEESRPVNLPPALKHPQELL
Sequence of UniProt Q14004 (Q14004 whole entry, looked up): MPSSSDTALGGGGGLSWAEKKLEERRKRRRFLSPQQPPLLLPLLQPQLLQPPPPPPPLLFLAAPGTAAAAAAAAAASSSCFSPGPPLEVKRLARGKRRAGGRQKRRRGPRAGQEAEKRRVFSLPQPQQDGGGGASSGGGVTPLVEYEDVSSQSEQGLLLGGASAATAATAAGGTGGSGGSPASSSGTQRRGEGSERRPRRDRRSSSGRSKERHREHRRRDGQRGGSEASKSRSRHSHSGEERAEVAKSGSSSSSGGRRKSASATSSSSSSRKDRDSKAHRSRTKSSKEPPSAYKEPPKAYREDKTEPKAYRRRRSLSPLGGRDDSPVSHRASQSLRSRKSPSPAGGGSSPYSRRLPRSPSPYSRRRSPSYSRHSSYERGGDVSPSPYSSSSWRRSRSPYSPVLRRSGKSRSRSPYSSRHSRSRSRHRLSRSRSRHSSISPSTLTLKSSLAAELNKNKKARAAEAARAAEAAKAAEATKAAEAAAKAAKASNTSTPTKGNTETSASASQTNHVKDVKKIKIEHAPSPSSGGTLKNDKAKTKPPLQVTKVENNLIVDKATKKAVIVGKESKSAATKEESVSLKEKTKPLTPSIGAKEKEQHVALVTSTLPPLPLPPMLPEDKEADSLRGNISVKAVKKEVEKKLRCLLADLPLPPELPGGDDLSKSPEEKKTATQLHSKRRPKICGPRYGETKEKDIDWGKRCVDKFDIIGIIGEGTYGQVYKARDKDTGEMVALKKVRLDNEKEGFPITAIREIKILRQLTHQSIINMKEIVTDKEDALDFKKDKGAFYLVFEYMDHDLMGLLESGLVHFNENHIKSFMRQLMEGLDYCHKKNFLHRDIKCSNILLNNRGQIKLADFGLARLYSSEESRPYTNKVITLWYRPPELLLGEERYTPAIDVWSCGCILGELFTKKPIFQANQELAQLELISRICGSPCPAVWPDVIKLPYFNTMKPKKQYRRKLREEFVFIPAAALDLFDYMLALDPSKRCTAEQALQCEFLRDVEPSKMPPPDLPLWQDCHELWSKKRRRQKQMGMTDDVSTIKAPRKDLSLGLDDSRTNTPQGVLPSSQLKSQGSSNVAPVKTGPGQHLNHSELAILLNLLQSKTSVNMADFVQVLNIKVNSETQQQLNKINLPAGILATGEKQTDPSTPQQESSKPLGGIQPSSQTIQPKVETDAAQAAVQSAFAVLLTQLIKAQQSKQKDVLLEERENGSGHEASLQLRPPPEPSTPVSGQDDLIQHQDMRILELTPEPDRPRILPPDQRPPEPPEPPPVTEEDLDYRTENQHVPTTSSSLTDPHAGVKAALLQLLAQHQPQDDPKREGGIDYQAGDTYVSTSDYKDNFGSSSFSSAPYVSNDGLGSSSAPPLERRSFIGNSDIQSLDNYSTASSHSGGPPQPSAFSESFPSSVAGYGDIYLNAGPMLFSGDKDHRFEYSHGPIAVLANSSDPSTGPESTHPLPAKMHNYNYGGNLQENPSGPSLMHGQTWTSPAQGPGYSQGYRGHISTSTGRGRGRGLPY
Sequence of UniProt Q9NZN8 (Q9NZN8 whole entry, looked up): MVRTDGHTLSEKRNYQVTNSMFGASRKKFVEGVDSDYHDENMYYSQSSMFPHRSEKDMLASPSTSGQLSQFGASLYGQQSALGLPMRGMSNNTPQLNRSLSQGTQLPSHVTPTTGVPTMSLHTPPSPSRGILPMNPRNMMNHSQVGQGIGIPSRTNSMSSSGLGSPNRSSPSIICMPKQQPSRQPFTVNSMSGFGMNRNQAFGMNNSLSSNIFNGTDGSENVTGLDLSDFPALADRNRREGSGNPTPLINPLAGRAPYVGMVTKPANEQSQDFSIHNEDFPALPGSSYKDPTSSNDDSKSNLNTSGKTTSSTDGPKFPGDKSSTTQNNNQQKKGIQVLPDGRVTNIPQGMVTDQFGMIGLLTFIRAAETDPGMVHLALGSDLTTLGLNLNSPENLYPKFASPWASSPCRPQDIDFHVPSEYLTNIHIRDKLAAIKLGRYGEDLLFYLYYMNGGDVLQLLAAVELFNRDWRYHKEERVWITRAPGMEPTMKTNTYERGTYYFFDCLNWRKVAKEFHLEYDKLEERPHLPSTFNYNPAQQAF
Sequence of UniProt Q96JB5 (Q96JB5 whole entry, looked up): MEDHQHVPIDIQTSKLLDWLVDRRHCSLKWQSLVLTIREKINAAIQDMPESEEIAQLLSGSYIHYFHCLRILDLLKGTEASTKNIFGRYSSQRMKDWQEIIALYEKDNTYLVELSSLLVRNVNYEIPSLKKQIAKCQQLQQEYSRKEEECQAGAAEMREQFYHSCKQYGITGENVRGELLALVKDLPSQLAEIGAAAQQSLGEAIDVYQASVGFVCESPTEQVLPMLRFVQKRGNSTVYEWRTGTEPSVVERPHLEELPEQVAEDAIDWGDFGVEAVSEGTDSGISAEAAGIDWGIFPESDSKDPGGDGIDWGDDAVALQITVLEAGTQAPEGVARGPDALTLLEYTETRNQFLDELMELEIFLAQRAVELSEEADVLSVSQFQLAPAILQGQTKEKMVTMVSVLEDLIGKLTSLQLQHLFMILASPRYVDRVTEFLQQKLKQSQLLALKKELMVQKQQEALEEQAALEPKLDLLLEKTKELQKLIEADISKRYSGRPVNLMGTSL
Sequence of UniProt Q86X83 (Q86X83 whole entry, looked up): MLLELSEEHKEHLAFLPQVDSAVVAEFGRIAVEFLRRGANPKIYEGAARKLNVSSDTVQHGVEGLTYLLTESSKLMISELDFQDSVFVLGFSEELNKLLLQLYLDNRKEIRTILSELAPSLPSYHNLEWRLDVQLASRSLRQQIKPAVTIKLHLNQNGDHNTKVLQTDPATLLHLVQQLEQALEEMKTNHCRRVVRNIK
Sequence of UniProt P19397 (P19397 whole entry, looked up): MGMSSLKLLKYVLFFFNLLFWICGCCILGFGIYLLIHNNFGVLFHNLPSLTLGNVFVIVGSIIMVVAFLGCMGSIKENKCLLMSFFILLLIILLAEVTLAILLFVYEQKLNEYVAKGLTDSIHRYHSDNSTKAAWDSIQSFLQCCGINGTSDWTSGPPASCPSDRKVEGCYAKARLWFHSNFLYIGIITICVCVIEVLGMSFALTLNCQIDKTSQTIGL
Sequence of UniProt Q5T6V5 (Q5T6V5 whole entry, looked up): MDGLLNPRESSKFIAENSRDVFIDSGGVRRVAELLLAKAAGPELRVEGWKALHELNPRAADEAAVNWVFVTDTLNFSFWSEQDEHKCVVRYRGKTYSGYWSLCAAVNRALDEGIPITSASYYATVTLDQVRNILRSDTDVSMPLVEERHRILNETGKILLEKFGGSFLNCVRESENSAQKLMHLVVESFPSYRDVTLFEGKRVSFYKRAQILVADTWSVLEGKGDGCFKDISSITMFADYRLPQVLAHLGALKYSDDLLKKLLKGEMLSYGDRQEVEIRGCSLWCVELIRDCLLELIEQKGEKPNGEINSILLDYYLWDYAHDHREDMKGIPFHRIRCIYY
Sequence of UniProt P48509 (P48509 whole entry, looked up): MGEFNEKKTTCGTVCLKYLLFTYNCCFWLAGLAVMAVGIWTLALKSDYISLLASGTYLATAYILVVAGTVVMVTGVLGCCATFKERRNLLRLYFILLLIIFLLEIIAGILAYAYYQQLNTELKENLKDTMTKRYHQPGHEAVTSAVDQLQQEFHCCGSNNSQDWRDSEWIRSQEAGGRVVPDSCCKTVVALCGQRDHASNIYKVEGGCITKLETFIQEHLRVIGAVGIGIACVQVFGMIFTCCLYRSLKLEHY
Sequence of UniProt P00915 (P00915 whole entry, looked up): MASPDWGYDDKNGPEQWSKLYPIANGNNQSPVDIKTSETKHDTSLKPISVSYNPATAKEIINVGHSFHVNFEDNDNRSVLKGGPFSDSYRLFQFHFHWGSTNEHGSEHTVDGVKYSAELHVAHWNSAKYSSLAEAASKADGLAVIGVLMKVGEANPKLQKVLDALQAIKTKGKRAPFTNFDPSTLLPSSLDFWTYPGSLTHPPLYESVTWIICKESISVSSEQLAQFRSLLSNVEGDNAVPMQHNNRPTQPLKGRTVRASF
Sequence of UniProt P61024 (P61024 whole entry, looked up): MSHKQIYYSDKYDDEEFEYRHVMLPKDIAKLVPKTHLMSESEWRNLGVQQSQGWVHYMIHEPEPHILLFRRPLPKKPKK

Target	log2 fold change
COMMD2 (UniProt Q86X83)	0.001 (inactive)
CCZ1 (UniProt P86791)	0.018 (inactive)
CA1 (UniProt P00915)	0.018 (inactive)
CDK13 (UniProt Q14004)	0.037 (inactive)
CPD (UniProt O75976)	0.015 (inactive)
CDKN2AIP (UniProt Q9NXV6)	0.054 (inactive)
CD151 (UniProt P48509)	-0.024 (inactive)
CDK5RAP3 isoform 4 (UniProt Q96JB5)	0.004 (inactive)
CD53 (UniProt P19397)	0.102 (inactive)
CD55 isoform 7 (UniProt P08174)	-0.136 (inactive)
C9orf64 (UniProt Q5T6V5)	-0.022 (inactive)
CNOT2 (UniProt Q9NZN8)	-0.021 (inactive)
CCDC59 (UniProt Q9P031)	-0.054 (inactive)

compound: CS(=O)(=O)CCNCc1ccc(-c2ccc3ncnc(Nc4ccc(OCc5cccc(F)c5)c(Cl)c4)c3c2)o1 [lapatinib]; assay: as above
Procedure, shortened: as §1

Target	log2 fold change
CSNK1D (UniProt P48730)	0.041 (inactive)
C9orf72 (UniProt Q96LT7)	0.062 (inactive)
CKS1B (UniProt P61024)	0.004 (inactive)
CDC123 (UniProt O75794)	0.017 (inactive)
CASP2 (UniProt P42575)	-0.323 (active)
C4orf33 (UniProt Q8N1A6)	0 (inactive)
CCNK isoform 4 (UniProt O75909)	0.066 (inactive)
CDK12 (UniProt Q9NYV4)	0.134 (inactive)
COX5B (UniProt P10606)	-0.038 (inactive)
CELF2 isoform 3 (UniProt O95319)	0.032 (inactive)
CDK5 (UniProt Q00535)	-0.033 (inactive)
CDK6 (UniProt Q00534)	-0.019 (inactive)
CMTM3 (UniProt Q96MX0)	-0.062 (inactive)
COQ9 (UniProt O75208)	0.043 (inactive)
CHEK1 (UniProt O14757)	-0.007 (inactive)
CBS (UniProt P35520)	-0.026 (inactive)
CPT1A (UniProt P50416)	0.1 (inactive)
CDK5RAP1 (UniProt Q96SZ6)	-0.034 (inactive)

Target	log2 fold change
CES2 isoform 4 (UniProt O00748)	0.161 (inactive)
COX6B1 (UniProt P14854)	-0.026 (inactive)
CTBS (UniProt Q01459)	0.004 (inactive)
CNOT1 (UniProt A5YKK6)	0.02 (inactive)
CETN2 (UniProt P41208)	-0.207 (inactive)
COMMD2 (UniProt Q86X83)	0.02 (inactive)
CCZ1 (UniProt P86791)	-0.005 (inactive)
CA1 (UniProt P00915)	-0.045 (inactive)
CDK13 (UniProt Q14004)	0.054 (inactive)
CPD (UniProt O75976)	-0.01 (inactive)
CDKN2AIP (UniProt Q9NXV6)	0.042 (inactive)
CD151 (UniProt P48509)	0.012 (inactive)
CDK5RAP3 isoform 4 (UniProt Q96JB5)	-0.034 (inactive)
CD53 (UniProt P19397)	-0.208 (inactive)
CD55 isoform 7 (UniProt P08174)	0.031 (inactive)
C9orf64 (UniProt Q5T6V5)	0.043 (inactive)
CNOT2 (UniProt Q9NZN8)	0.048 (inactive)
CCDC59 (UniProt Q9P031)	-0.034 (inactive)

compound: CS(=O)(=O)N1CCN(Cc2cc3nc(-c4cccc5[nH]ncc45)nc(N4CCOCC4)c3s2)CC1 [pictilisib]; assay: as above
Procedure, shortened: as §1

Target	log2 fold change
CSNK1D (UniProt P48730)	-0.053 (inactive)
C9orf72 (UniProt Q96LT7)	-0.015 (inactive)
CKS1B (UniProt P61024)	-0.007 (inactive)
CDC123 (UniProt O75794)	-0.027 (inactive)
CASP2 (UniProt P42575)	0.069 (inactive)
C4orf33 (UniProt Q8N1A6)	0.049 (inactive)
CCNK isoform 4 (UniProt O75909)	-0.033 (inactive)
CDK12 (UniProt Q9NYV4)	-0.018 (inactive)
COX5B (UniProt P10606)	-0.04 (inactive)
CELF2 isoform 3 (UniProt O95319)	0.051 (inactive)
CDK5 (UniProt Q00535)	-0.011 (inactive)
CDK6 (UniProt Q00534)	0.015 (inactive)
CMTM3 (UniProt Q96MX0)	-0.091 (inactive)
COQ9 (UniProt O75208)	-0.041 (inactive)
CHEK1 (UniProt O14757)	0.016 (inactive)
CBS (UniProt P35520)	0.043 (inactive)
CPT1A (UniProt P50416)	0.257 (inactive)
CDK5RAP1 (UniProt Q96SZ6)	0.075 (inactive)

Target	log2 fold change
CES2 isoform 4 (UniProt O00748)	0.103 (inactive)
COX6B1 (UniProt P14854)	0.002 (inactive)
CTBS (UniProt Q01459)	-0.068 (inactive)
CNOT1 (UniProt A5YKK6)	-0.046 (inactive)
CETN2 (UniProt P41208)	0.028 (inactive)
COMMD2 (UniProt Q86X83)	0.007 (inactive)
CCZ1 (UniProt P86791)	-0.047 (inactive)
CA1 (UniProt P00915)	0.072 (inactive)
CDK13 (UniProt Q14004)	-0.048 (inactive)
CPD (UniProt O75976)	0.034 (inactive)
CDKN2AIP (UniProt Q9NXV6)	-0.025 (inactive)
CD151 (UniProt P48509)	0.116 (inactive)
CDK5RAP3 isoform 4 (UniProt Q96JB5)	-0.015 (inactive)
CD53 (UniProt P19397)	0.276 (inactive)
CD55 isoform 7 (UniProt P08174)	0.005 (inactive)
C9orf64 (UniProt Q5T6V5)	-0.055 (inactive)
CNOT2 (UniProt Q9NZN8)	0.04 (inactive)
CCDC59 (UniProt Q9P031)	-0.234 (inactive)
